Drawing on PubChem BioAssay AID1527 (The Scripps Research Institute Molecular Screening Center, 2009), this text covers inhibition for 60 molecules.

Usually inhibition stands for the relative decrease from the control value, in per cent.

Out of some 290,000 compounds screened, about 2,600 (0.9%) were called active.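 The calls were made as follows: active = inhibition above the mean of all tested compounds plus 3 SD, cutoff set per screening run (cut at about 7.5% in these data); inactive = the rest.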 Shown is part of a subset that was picked to be rich in actives.

This assay has as its system VIM-2 metallo-beta-lactamase (Pseudomonas aeruginosa). As to the kind of experiment: inhibition of VIM-2 nitrocefin hydrolysis – biochemical, epi-absorbance readout, Pseudomonas aeruginosa enzyme, primary screen (AID 1527).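 Also: red hydrolysis product quenches plate fluorescence so inhibitors raise well fluorescence; 0% = enzyme with DMSO and 100% = DMSO without enzyme.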 The conditions noted are these: purified VIM-2, nitrocefin hydrolysis, epi-absorbance fluorescence; at 5.6 µM; active compounds read high.
As to `Cc1ccc(C(=O)N/C(=C\c2ccc(F)cc2)C(=O)NCCN2CCOCC2)cc1`, the inhibition is -0.14% (inactive).

Consider `COc1ccc(NS(=O)(=O)c2cc3c(cc2C)N(C(C)=O)CCO3)cc1`, for which the inhibition was -3.48% (inactive).

`C/C(N)=C(/C#N)C(=O)COC(=O)C1=NN(c2ccccc2)C(=O)CC1`: the inhibition was -2.51% (inactive).

For `CC1CCN(C(=O)c2ccc3c(c2)NC(=O)CN3)CC1`, the inhibition was -1.26% (inactive).

`CC(=O)Nc1ccccc1Sc1ccc2c3c(cccc13)C(=O)N(c1ccc(C)cc1)C2=O`: the inhibition is -3.98% (inactive).

Take `NS(=O)(=O)c1ccc(NC(=O)COC(=O)c2cc3ccccc3oc2=O)cc1`: the inhibition was 0.95% (inactive).

With `CCOCCn1c(-c2ccccc2)nc2ccccc21`, the inhibition is -2.42% (inactive).

Turning to `O=c1oc2c(CN3CCCCC3)c(O)ccc2c2c1CCCCC2`, the inhibition was -1.98% (inactive).

Turning to `Cc1nn(C)cc1N1C(=O)c2cccc3c(N)ccc(c23)C1=O`, the inhibition is 21.7% (active).

`CC(NC(=O)C1CCCN(S(=O)(=O)c2ccc(-n3cnnn3)cc2)C1)c1ccc(F)cc1` (stereo not given): the inhibition is 1.19% (inactive).

Consider `CCN(CC)CCCNC(=O)c1cc2c(=O)[nH]c3ccc(C)cc3c2s1`, for which the inhibition was 11.4% (active).

Take `O=C(NCC(=O)N1CCC2(CC1)NCCc1[nH]cnc12)c1ccc(Br)cc1`: the inhibition was 0.87% (inactive).

Take `C/C(=N\NS(=O)(=O)c1ccc(Br)cc1)c1cccs1`: the inhibition is -5.12% (inactive).

`C=CCOc1cccc(C2C(C(=O)c3ccc(C)o3)=C(O)C(=O)N2CCCn2ccnc2)c1` (stereo not given): the inhibition is -2.31% (inactive).

As for `COc1ccc(CNc2cc(C)cc(C)c2)cc1OC`, the inhibition is -0.65% (inactive).

Take `COCCNC(=O)c1ccccc1NS(=O)(=O)c1ccc(C)c([N+](=O)[O-])c1`: the inhibition was 0.45% (inactive).

Turning to `CCCc1[nH]nc2c1C(c1ccc(Br)s1)C(C#N)=C(N)O2` (stereo not given), the inhibition is 8.14% (active).

With `Cc1cc(=O)oc2c3c(cc(OCC(=O)N[C@H](C(=O)O)c4ccccc4)c12)OC(C)(C)CC3`, the inhibition is 1.96% (inactive).

For the molecule `Nc1c(C(=O)c2cccs2)sc2nsc(SCCN3CCCCC3)c12`, the inhibition was 13.6% (active).

As to `O=C(N/N=C/c1cccnc1)c1ccc(NC(=O)c2ccc(F)cc2)cc1`, the inhibition was -0.77% (inactive).

With `Cc1ccccc1-c1n[nH]c(=S)n1C`, the inhibition was 2.67% (inactive).

For `CCC(=O)N1c2ccc(S(=O)(=O)NCc3ccco3)cc2CC1C` (stereo not given), the inhibition is -0.12% (inactive).

With `COCCCC1CCN(C(=O)C2CCC(=O)N(C3CCCCCC3)C2)CC1` (stereo not given), the inhibition was -3.17% (inactive).

Take `CN1CCN(c2ccc(NC(=O)c3ccc4c(c3)[nH]c(=O)n4Cc3ccc(F)cc3)cc2)CC1`: the inhibition was 17.6% (active).

Turning to `Oc1ccc2ccc3cccc[n+]3c2c1`, the inhibition was 34.2% (active).

Turning to `CC(C(=O)NC1CCCCC1)N1C(=O)c2cccc3cccc1c23` (stereo not given), the inhibition was 0.01% (inactive).

For the molecule `COc1ccc(Nc2cc(C)nc(-n3nc(C)cc3C)n2)cc1`, the inhibition was 12.7% (active).

On to `CC(=O)Nc1ccc(-c2nc3ccccc3o2)cc1`, for which the inhibition is -1.18% (inactive).

Turning to `Cc1c(C=O)c2ccccc2n1CCOc1ccccc1`, the inhibition was -0.2% (inactive).

For `CCOC(=O)c1ccc2c(c1)nc(C)n2CC`, the inhibition was -4.24% (inactive).

On to `COc1ccc(-c2nn(C)c(=O)c3ccccc23)cc1NC(=O)COc1ccccc1`, for which the inhibition was 3.19% (inactive).

For `NC(=O)c1cc2ccccc2o/c1=N/NC(=O)c1cccc(F)c1`, the inhibition was -3.88% (inactive).

Take `O=S(=O)(Nc1cccc(-n2cnnn2)c1)c1cnc(Cl)c(Cl)c1`: the inhibition is -1.96% (inactive).

Consider `CCc1nc(Nc2ccc(NC(C)=O)cc2)c2oc3ccccc3c2n1`, for which the inhibition is 9.84% (active).

`Cc1nc(N)nc(SCc2ccc([N+](=O)[O-])cc2)c1N`: the inhibition is -0.52% (inactive).

With `CC1(C)Cc2c(sc(NC(=O)C(=O)NCC3CCCO3)c2C(=O)O)CO1` (stereo not given), the inhibition is -1.53% (inactive).

Regarding `Cc1cccn2c(=O)c3cc(C(=O)NCC4CCCO4)c(=N)n(Cc4ccc(F)cc4)c3nc12` (stereo not given), the inhibition was 5.79% (inactive).

As for `CC1CCN(CCCn2c(SCC(=O)NC3CCCC3)nc3ccccc3c2=O)CC1`, the inhibition is -1.12% (inactive).

On to `CCn1c(C(O)c2cc(OC)ccc2OC)nc2ccccc21` (stereo not given), for which the inhibition is -0.51% (inactive).

Consider `O=C(/C=C/c1ccc2c(c1)OCCO2)c1ccc(O)cc1`, for which the inhibition was 0.15% (inactive).

Take `COC(=O)c1c(NC(=O)c2ccc(S(=O)(=O)N3CCOCC3)cc2)sc2c1CCN(C(C)C)C2`: the inhibition was 60.3% (active).

As for `COCC(=O)N1CCc2ccc(NC(=O)c3ccccc3Cl)cc2C1`, the inhibition is -2.32% (inactive).

In the case of `CC(Nc1nc(N2CCN(CCO)CC2)nc2ccccc12)c1ccccc1` (stereo not given), the inhibition was -0.41% (inactive).

`Cc1ccccc1-n1nc(C)c2cc(C(=O)NC3CC3)sc21`: the inhibition was -1.43% (inactive).

In the case of `Cc1cc(C)c2c(n1)nn1c(-n3ccnc3)cc(C)nc21`, the inhibition was 5.51% (inactive).

Regarding `CNC(=O)c1cccc2nc3ccccc3nc12`, the inhibition is 12.2% (active).

With `COc1ccccc1NC(=O)C1CCN(C(=O)c2ccc(C(C)(C)C)cc2)CC1`, the inhibition is -0.92% (inactive).

As for `C=CCn1c(-c2ccc3[nH]c(C)c(C)c3c2)n[nH]c1=S`, the inhibition was 5.39% (inactive).

`Cc1cc(C)c2c(n1)nn1c(N3CCN(c4cccc(Cl)c4)CC3)cc(C)nc21`: the inhibition is -6.43% (inactive).

`CCOC(=O)N1CCC(N2Cc3cccc(C(=O)Nc4ccc(S(=O)(=O)N(CC)CC)cc4)c3C2=O)CC1`: the inhibition is 1.9% (inactive).

In the case of `NC(=O)C1CCN(C(=O)COc2ccc3c4c(c(=O)oc3c2)CCC4)CC1`, the inhibition is 14.1% (active).

Consider `COc1ccccc1CNC(=O)C1CCN(C(=O)[C@@H]2Cc3ccccc3CN2)CC1`, for which the inhibition was -1% (inactive).

Regarding `O=C(c1ccco1)N1CCN(C(=O)c2cc(-c3ccccc3F)no2)CC1`, the inhibition was -2.41% (inactive).

In the case of `O=C1N=C(N2CCc3ccccc3C2)S/C1=C\c1ccc(O)cc1`, the inhibition is 0.39% (inactive).

`CNC(=O)c1ccsc1NC(=O)c1ccc(S(=O)(=O)N2CCOCC2)cc1`: the inhibition was 18.2% (active).

Regarding `COc1cc(NC(=O)CCNC(=O)Cn2ccc3ccccc3c2=O)cc(OC)c1OC`, the inhibition is -1.82% (inactive).

In the case of `Fc1ccc(Br)cc1/C=N/n1cnnc1`, the inhibition is 1.26% (inactive).

For the molecule `COc1ccc(Cc2nnc(NS(=O)(=O)Cc3ccccc3)s2)cc1`, the inhibition was 13.9% (active).

As for `CNC(=O)c1cc2c(ccc3ccccc32)oc1=N`, the inhibition was 0.24% (inactive).

For the molecule `CCc1nc2oc3ccccc3c(=O)c2c(=O)n1Cc1ccc(OC)cc1`, the inhibition was -2.13% (inactive).
